Unmarked numbers belong to inactive results. Calls of active or inactive are those of the source.
Test: CREB reporter modulators without forskolin, primary screen, cell-based, PC12, CRE-LacZ reporter, unstimulated (AID 1145)
Conditions: no forskolin, luminescence, 4.5 h, higher = more signal, called active from +8 up or from −8 down

In order of falling z-score:
1. OC([C@@H]1CC(c2ccccc2)=NO1)[C@H]1CC(c2ccccc2)=NO1 (stereo not given in full)  2.31
2. C=CC[C@]1(C(=O)NCCCOC)N=C(c2ccc(OCCCO)cc2)O[C@H]1c1ccccc1N=[N+]=[N-]  2.14
3. C=C(CCCC)/C(=C/C[C@@H](OC(C)=O)c1ccccc1OCCO)c1cnc2ccccc2c1  2.02
4. C=CC[C@@]1(C(N)=O)N=C(c2ccc(OCCCO)cc2)O[C@@H]1c1ccccc1CN=[N+]=[N-]  1.8
5. COC(=O)C(CC#Cc1ccc2c(c1)[C@]1(C(=O)N2)[C@H](c2ccc(O)cc2)N2[C@H](c3ccccc3)[C@H](c3ccccc3)OC(=O)[C@H]2[C@@H]1C(=O)Nc1nc2ccccc2s1)C(=O)OC  1.15
6. [N-]=[N+]=Nc1ccccc1C[C@]1(C(=O)NCC(O)CO)N=C(c2ccc(OCCCO)cc2)O[C@H]1c1ccccc1N=[N+]=[N-] (stereo not given in full)  1.05
7. C=CCNC(=O)[C@H]1[C@@H]2C(=O)O[C@@H](c3ccccc3)[C@@H](c3ccccc3)N2[C@@H](c2ccc(OCCO)cc2)[C@]12C(=O)N(C(=O)OCCOC)c1ccccc12  0.802
8. C=C(/C(=C/C[C@@H](OC(C)=O)c1ccc(OCCO)cc1)c1cnc2ccccc2c1)C(C)C  0.681
9. CCN(CC)c1ccc(N2CC=CC34O[C@@H]5/C=C\CCCOC(=O)C5[C@H]3C(=O)N(CCO)[C@@H]4C2=O)cc1 (stereo not given in full)  0.601
10. O=C1C2C=CC(C(O)C3CCCCC3)N(Nc3ccc([N+](=O)[O-])cc3)C2C(=O)N1c1ccccc1 (stereo not given)  0.537
11. O=C1c2ccccc2[C@](Cc2ccccc2I)(C(=O)NC2CC2)[C@H](c2ccc(CO)cc2)N1C1CCCCC1  0.531
12. COC(=O)c1c(CC[C@@H](CO)NC(=O)N2CCC[C@H]2Cn2cc(-c3ccccn3)nn2)oc(C(C)=O)c1C(=O)OC  0.395
13. O=C1OCC=C[C@H]2OC34C=CCN(CCN5CCOCC5)C(=O)[C@H]3N(CCCO)C(=O)[C@@H]4[C@@H]12 (stereo not given in full)  0.329
14. O=C1[C@H]2C=C(Br)[C@H](C[C@@H]2OCCCCO)[C@@]12CO2  0.22
15. [N-]=[N+]=NCc1ccccc1C[C@]1(C(=O)O)N=C(c2ccc(OCCCO)cc2)O[C@H]1c1ccccc1N=[N+]=[N-]  0.218
16. Cc1ccc(C(C)CC(O)C2C=CC3C(=O)N(c4ccccc4)C(=O)C3N2Nc2ccc([N+](=O)[O-])cc2)o1 (stereo not given)  0.136
17. O=C1C2C=CC(C(O)c3c(F)cccc3Cl)N(Nc3ccccc3)C2C(=O)N1c1ccccc1 (stereo not given)  0.0535
18. CCOC(=O)C[C@H]1[C@H](OC(=O)c2ccc(C(=O)c3ccccc3)cc2)[C@@H](NC(=O)c2ccc(-c3ccccc3)cc2)c2cc(OCCCO)ccc2N1C(=O)c1ccccc1  0.0035
19. COc1ccc(CCNC(=O)[C@@]2(C)c3ccccc3C(=O)N(Cc3cc(F)cc(C(F)(F)F)c3)[C@H]2c2ccc(CO)cc2)cc1  0.001
20. [N-]=[N+]=NCc1ccccc1[C@H]1OC(c2ccc(OCCCO)cc2)=N[C@@]1(Cc1ccccc1)C(=O)NCc1ccccc1  -0.0108
21. COc1ccc(CCN2C(=O)[C@@]3(c4ccc([N+](=O)[O-])cc4)CC(=O)N(C4CCCCC4)[C@@H]3c3ccc(CO)cc32)cc1  -0.0512
22. O=C1O[C@H](c2ccccc2)[C@H](c2ccccc2)N2[C@H]1[C@@H](C(=O)NC[C@H](O)c1ccccc1)[C@]1(C(=O)Nc3ccccc31)[C@H]2c1ccc(OCCO)cc1  -0.0784
23. CCCCC(O)C1C=CC2C(=O)N(c3ccccc3)C(=O)C2N1Nc1ccccc1F (stereo not given)  -0.143
24. COC(=O)[C@@]1(Cc2ccc(F)cc2)[C@H]2c3cc(C(=O)N4CCCC4)n(Cc4ccc(C)o4)c3C[C@H]2CN1C(=O)c1ccccc1  -0.182
25. C=CCNC(=O)[C@@H]1[C@H]2C(=O)O[C@H](c3ccccc3)[C@H](c3ccccc3)N2[C@H](c2ccccc2OCCO)[C@@]12C(=O)N(C(=O)OCCOC)c1ccc(C#CCNC(N)=O)cc12  -0.199
26. CC(C)c1ccc(NN2C(C(O)c3cc(C(F)(F)F)cc(C(F)(F)F)c3)C=CC3C(=O)N(c4ccccc4)C(=O)C32)cc1 (stereo not given)  -0.322
27. COc1ccc([Si](C)(C)[C@H]2[C@H](CCn3cc([C@H](O)c4ccccc4)nn3)O[C@@]3(C(=O)N(Cc4cccc(N5CCOC5=O)c4)c4ccccc43)[C@@H]2C)cc1  -0.36
28. O=C(NCc1ccccc1)[C@@]1(CCS(=O)(=O)c2ccccc2)N=C(c2ccc(OCCCO)cc2)O[C@H]1c1ccccc1  -0.435
29. O=C(NCc1ccccc1)[C@@H]1c2ccccc2C(=O)N(CC23CC4CC(CC(C4)C2)C3)[C@H]1c1ccc(CO)cc1  -0.439
30. O=C1O[C@@H](c2ccccc2)[C@@H](c2ccccc2)N2[C@@H](c3ccc(OCCO)cc3)[C@]3(C(=O)Nc4ccccc43)[C@@H](C(=O)NC[C@H](O)c3ccccc3)[C@H]12  -0.606
31. CCCCCN1CC=CC23O[C@@H]4/C=C\CCCOC(=O)C4[C@H]2C(=O)N(CCCO)[C@@H]3C1=O (stereo not given in full)  -0.619
32. COCCOC(=O)N1C(=O)[C@@]2(c3cc(C#CCCO)ccc31)[C@H](C(=O)N1CCN(c3ncccn3)CC1)[C@H]1C(=O)O[C@H](c3ccccc3)[C@H](c3ccccc3)N1[C@@H]2c1ccccc1OCCO  -0.698
33. COCCOC(=O)N1C(=O)[C@@]2(c3cc(C#CCCO)ccc31)[C@H](C(=O)Nc1nc3ccccc3s1)[C@H]1C(=O)O[C@H](c3ccccc3)[C@H](c3ccccc3)N1[C@@H]2c1ccc(OCCO)cc1  -1.14
34. C=CCN(Cc1ccccc1)C(=O)C(c1cccs1)N(CCOCCO)C(=O)/C=C\C(=O)O (stereo not given)  -1.58

With `COCC(=C=CC[C@H](O)c1ccccc1OCCO)C[C@H](O)c1cc(Cl)cc(Cl)c1O` the z-score was 24.4 (active).

From PubChem BioAssay
